Measurements from PubChem BioAssay (Tox21).
Results filed as inconclusive are left out. Where a call stands in place of a potency, no number is given. The source made the active and inactive calls. The call rests on the fitted dose curve; in most records, active means well fitted activation curve with a large enough effect in the repeat runs; inconclusive means weak or mixed curves; inactive means flat fitted curve, though single readings scatter.

Experiment: Caspase-3/7 induction in HepG2 cells by small molecules, qHTS assay (AID 1346978); further: nearly all actives have a fitted effect of over 15% in size
Outline: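 Wild-type HepG2 cells, 2,000/well, settled 5 hr at 37 C and 5% CO2, then compound-treated for 17 hr; caspase-3/7 activity read by luminescent Caspase-Glo 3/7 after 30 min at room temperature.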

CN1[C@@H]2CC[C@H]1CC(OC(=O)C(CO)c1ccccc1)C2 (stereo partly specified)
Potency: inactive
